Reference: PubChem BioAssay AID2289 (National Center for Advancing Translational Sciences (NCATS), 2010)
About 3,300 (0.97%) of roughly 340,000 compounds were called active. Roughly 9% stayed inconclusive and do not appear here. The call rests on the fitted dose curve; in most records, active means well fitted inhibition curve with a large enough effect; inconclusive means small, poorly fitted or top-dose-only effect, or effect the other way; inactive means flat fitted curve, though single readings scatter. This is one part of the list.

assay: qHTS Assay for Modulators of miRNAs and/or Inhibitors of miR-21; settings: HeLa miR-21-FLuc reporter, luciferase luminescence, 48 h; actives lower the signal; further: nearly all actives have a fitted effect of over 55% in size
In short: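 Compounds were titrated across several concentrations (up to approximately 40 uM) and incubated 48 hours with HeLa miR-21-FLuc reporter cells (miR-21 target sequence downstream of FLuc, endogenous miR-21). Readout was firefly luciferase luminescence after lytic detection reagent.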
Potency means the concentration at half of the fitted maximal effect.

Potency, active:
Cc1ccc2cc(NC(=O)c3cccc(F)c3)ccc2n1 0.464 µM, C(=C\c1ccco1)/c1ccc2ccccc2n1 0.656 µM, O=c1c2c3c(sc2nc(NCCO)n1Cc1ccco1)CCCCC3 16.5 µM, O=C(CC(Nc1ccc(F)cc1)C(=O)OCC(=O)c1cccs1)c1ccccc1 (stereo unspecified) 3.29 µM, O=C(CSCc1ccccc1)N=Nc1c(O)[nH]c2ccccc12 16.5 µM, CCN1CCN(c2ccc(NC(=O)c3ccco3)cc2Cl)CC1 8.26 µM, CC(=O)c1sc(-c2ccc(F)cc2F)nc1C 14.7 µM, Cn1c(NC(=O)CCC2CCCCC2)cc(=O)n(C)c1=O 1.17 µM, O=C1/C(=C\c2ccc(O)c(O)c2)N=C2CCCCCN12 14.7 µM, O=C(COc1ccccc1F)N/N=C1\CCCc2ccccc21 3.29 µM, Cc1ccc(/C=C(\C#N)C(=O)Nc2cccc(Cl)c2)o1 1.47 µM, COc1ccccc1NC(=O)Nc1nc2ccc(S(N)(=O)=O)cc2s1 4.14 µM, COC(=O)c1sc(-c2ccc(C(C)(C)C)cc2)cc1NC(=O)COCC(=O)O 11.7 µM, CCOC(=O)c1cc2c(nc1N)CC(C)(CC)OC2 (stereo unspecified) 7.36 µM, Cc1ccc2cc(NC(=O)Cc3ccccc3)ccc2n1 2.07 µM, C#CC(C)(C)NC(=O)c1ccc(-c2ccccc2F)cc1 5.85 µM, CN(C)/C=N/c1nc2ccc3c(c2s1)CCCC3 2.33 µM, Cc1ccc(C(=O)Cc2cc3ccccc3oc2=O)c(C)c1 2.07 µM, CCc1ccc2oc(-c3cc(N=Cc4cccc(OC)c4O)ccc3O)nc2c1 0.656 µM, O=C(COC(=O)c1cc2ccccc2oc1=O)Nc1ccc(F)cc1F 6.56 µM, S=C(NNC(=S)Nc1ccccc1)Nc1ccccc1 6.56 µM, CCCNC(=O)c1cc(-c2ccc(OC)cc2)on1 0.927 µM, C/C(=N\Nc1ccc(Cl)c(C(=O)O)c1)c1ccc2c(c1)OCO2 11.7 µM, COc1ccccc1C(=O)NC(=O)Nc1cccc(Cl)c1 0.736 µM, Cc1ccc(NC(=O)C2Cc3ccccc3O/C2=N\O)cc1C (stereo unspecified) 14.7 µM, Cc1ccccc1NC(=O)c1ccc2[nH]c(C)c(C)c2c1 1.31 µM, Cc1ccc2c(c1)c1ncnc(N3CCC4(CC3)OCCO4)c1n2C 7.36 µM, CC(=O)Nc1ccc(-c2csc(NCc3ccco3)n2)cc1 4.14 µM, O=c1c2ccccc2nnn1CSc1nc2ccccc2[nH]1 4.65 µM, COC(=O)c1ccc(Cn2nnc3sc4c(c3c2=O)CCCC4)cc1 6.56 µM, COc1ccc2c(c1)-c1nc(NC(=O)c3ccco3)sc1CC2 13.1 µM, CCN(CC)c1ccc(/C=C(/C#N)C(=O)NCc2ccccc2)o1 10.4 µM, O=C(N/N=C1\CCCCc2ccccc21)c1ccccn1 5.85 µM, O=C(Cc1cccs1)NCc1cc(Cl)cc(Cl)c1 14.7 µM, COCC1CCN(C(=O)c2cc(COc3cc(C)c(Cl)c(C)c3)on2)C1 (stereo unspecified) 13.1 µM, COc1ccc(NC(=O)C2CCCN(c3ncccn3)C2)cc1 (stereo unspecified) 8.26 µM, Cc1cc(C)cc(N(CC(=O)Nc2ccc(-c3nc4ccc(C)cc4s3)cc2)S(C)(=O)=O)c1 3.29 µM, CC1CCN(c2nc3ccc(C(=O)NCCCN4CCCCC4C)cc3s2)CC1 (stereo unspecified) 0.0656 µM, C/C(=N\N=c1/sc2ccccc2n1C)c1ccccn1 11.7 µM, CCOC(=O)c1c(C)[nH]c(N=Nc2ccccc2)c1C 7.36 µM, COc1ccccc1CN=C1Nc2ccccc2CS1 5.85 µM, O=C(Nc1ccc(CN2CCCCC2)cc1)Nc1ccccc1Cl 16.5 µM, CCC(C)NC(=O)Cn1c(COc2ccc(Cl)cc2Cl)nc2ccccc21 (stereo unspecified) 8.26 µM, NNCCc1ccccc1 14.7 µM, C=CCNC(=O)/C=C/c1ccc(C(C)C)cc1 7.36 µM, O=S(=O)(Nc1ccc(-c2nc3cccnc3s2)cc1)c1cc(F)ccc1F 16.5 µM, C/C(=N\O)c1ccc(N2C(=O)C3CC=C(Cl)CC3C2=O)cc1 (stereo unspecified) 3.29 µM, Cc1nc2cc(NC(=O)Nc3cccc4ccccc34)ccc2n1C 2.93 µM, COc1ccc2c(c1)CC/C(=C/c1ccco1)C2=O 1.85 µM, Clc1ccc2nc(CSCc3ccccc3)cn2c1 2.93 µM, Cc1cc2nc(N)sc2cc1[N+](=O)[O-] 14.7 µM, Cc1ccccc1-c1nnc(Cc2ccccc2)o1 4.14 µM, O=C(COc1ccc(Br)cc1Br)NC(=S)Nc1cccc(CO)c1 1.65 µM, O=[N+]([O-])c1cc(/C=N\O)ccc1Oc1ccc(F)cc1 16.5 µM, Clc1ccc2nc(N3CCN(c4ccccc4)CC3)sc2c1 0.464 µM, CCn1c(C)cc(/C=C2/SC(=O)N(C(C)C(=O)OC)C2=O)c1C (stereo unspecified) 2.07 µM, Cc1ccc(/C=N/NC(=O)c2cccs2)cc1[N+](=O)[O-] 4.14 µM, Cc1ccc(Nc2nc(N)nc(CSC(=S)N3CCOCC3)n2)c(C)c1 10.4 µM, Cc1ccc(O)c(-c2cc(C(=O)Nc3cccnc3)[nH]n2)c1 2.61 µM, O=C(Nc1ccccc1Cl)c1ccc(-c2ccccn2)s1 0.826 µM, CC1CCN(C(=S)NCCc2ccccc2)CC1 2.93 µM, Cc1cc(C)c(C#N)c(SCC(=O)Nc2nonc2N)n1 14.7 µM, CC(=O)C(C)Oc1ccc2c3c(c(=O)oc2c1)CCCCC3 (stereo unspecified) 2.93 µM, O=C(Nc1cc(F)c(Br)cc1F)c1ccc(Cl)cc1 3.29 µM, O=C(COc1ccc(Br)cc1Br)NC(=O)NC1CCCC1 5.21 µM, CC(C)c1nn2c(=O)cc(COC(=O)c3cccs3)nc2s1 8.26 µM
